Here are results for 40 compounds from PubChem BioAssay (Tox21).

Molecules are shown by their SMILES. Results filed as inconclusive are left out. Entries that show only a call come without a potency. Calls of active or inactive are those of the source. The call rests on the fitted dose curve; in most records, active means well fitted inhibition curve with a large enough effect in the repeat runs; inconclusive means weak or mixed curves, or effect the other way; inactive means no such curve, though single readings can be large or run the other way.
Potency means the concentration at half of the fitted maximal effect.

Sequence of Nuclear receptor subfamily 1 group I member 3 (Homo sapiens) (Q14994 whole entry, looked up): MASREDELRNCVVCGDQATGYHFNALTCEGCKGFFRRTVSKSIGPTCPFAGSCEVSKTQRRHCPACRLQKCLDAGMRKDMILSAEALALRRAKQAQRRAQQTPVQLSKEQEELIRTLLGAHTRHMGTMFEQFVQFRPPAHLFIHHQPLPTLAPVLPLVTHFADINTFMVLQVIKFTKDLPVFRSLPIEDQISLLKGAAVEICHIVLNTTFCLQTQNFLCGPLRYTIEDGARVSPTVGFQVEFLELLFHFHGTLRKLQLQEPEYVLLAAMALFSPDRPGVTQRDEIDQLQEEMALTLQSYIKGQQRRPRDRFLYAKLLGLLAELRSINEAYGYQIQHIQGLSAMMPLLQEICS

This test has as its target Nuclear receptor subfamily 1 group I member 3 (Homo sapiens) (UniProt Q14994). Description: qHTS assay to identify small molecule antagonists of the constitutive androstane receptor (CAR) signaling pathway (AID 1224838).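 Further: HepG2 cells stably expressing hCAR with CYP2B6 luciferase reporter stimulated by CITCO; nearly all actives have a fitted effect of over 40% in size.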 The note with it: HepG2-CYP2B6-hCAR luciferase, CITCO-stimulated, 24 h; series mostly up to 92.4 µM. The source says: U.S. Tox21 Program National Center for Advancing Translational Sciences [NCATS] NIH Chemical Genomics Center [NCGC] U.S. Environmental Protection Agency [EPA] National Institutes of Environmental Health Sciences [NIEHS] National Toxicology Program [NTP] U.S. Food and Drug Administration [FDA] Tox21 Assay Overview: The constitutive androstane receptor (CAR) is a nuclear receptor which regulates multiple drug metabolizing enzymes (DMEs) and transporters. Activating CAR will generally increase the transcription and subsequent translation of CYP2B6 and CYP3A4. These two DMEs represent about 50% of the drug metabolizing potential in the body. When CAR is deactivated, the metabolizing potential in the body will decrease, subsequently increasing the toxicity in the body or lowering the therapeutic potential of a pro-drug. Recently, there have also been studies performed indicating CARs role in energy metabolism and cancer therapy. Therefore, inhibiting CARs activity could have a potential effect on diabetes and cancer. Identifying environmental toxins and compounds which modulate CAR, through the use of the Tox21 10K compound collection, will be an important step in determining the toxicity and potential therapeutic effects these factors will have on the human body.
Tox21 Assay Protocol Summary: A double-stable (hCAR and CYP2B6-2.2kb) transfected cell line, derived from human hepatoma (HepG2) cells, was utilized for the duration of the quantitative high-throughput screens. The HepG2-CYP2B6-hCAR cells suspended in DMEM culture medium supplemented with 10% FBS, 5 ug/mL blasticidin, 0.5 mg/mL geneticin, 100 U/mL penicillin and 100 ug/mL streptomycin were dispensed at 2500 cells/4 uL/well in 1536-well white solid bottom plates using a Multidrop Combi. After the assay plates were incubated at 37 C/5% CO2 for 4 hrs, 23 nL of compounds at 15 concentrations (from 5-48 columns) or positive control (from 1 to 4 columns) were transferred to the assay plates using a Pintool station. One uL of CITCO, was added using a Flying Reagent Dispenser to generate a final concentration of 50 nM CITCO inside each well. After a 24 hr incubation period at 37 C/5% CO2, four uL of ONE-Glo reagent was added into the assay plates using a Flying Reagent Dispenser. After a 30 min incubation period at room temperature, the luminescence intensity in the assay plates was measured using a ViewLux plate reader.
Background: Quantitative high-throughput screening tests each substance at several concentrations.
In the case of `C[C@@H]1O[C@@H](O[C@@H]2C=C3CC[C@@H]4[C@H](CC[C@]5(C)[C@@H](c6ccc(=O)oc6)CC[C@]45O)[C@@]3(C)CC2)[C@H](O)[C@H](O)[C@H]1O`, the Potency is 0.0841 µM (active).

Consider `Cc1c(Cl)c(=O)oc2cc(OP(=O)(OCCCl)OCCCl)ccc12`, for which the Potency entry was “inactive”. As to `Oc1c(Cl)c(Cl)cc(Cl)c1Cl`, the Potency result is “inactive”. Regarding `Oc1ccccc1Br`, the Potency result is “inactive”. Then `c1ccc(Nc2ccc3ccccc3c2)cc1`, with “inactive”; and `O=C(NC(=O)c1c(F)cccc1F)Nc1cc(Cl)c(OC(F)(F)C(F)F)c(Cl)c1`, with “inactive”; and `Fc1ccc(Oc2ccnc3cc(Cl)cc(Cl)c23)cc1`, with “inactive”. As to `C[C@]12CC[C@H]3[C@@H](CCC4=CC(=O)CC[C@@]43C)[C@@H]1CC[C@@H]2O`, the Potency result was “inactive”.

Regarding `Cc1cc(N=Nc2ccccc2C)ccc1N`, the Potency result was “inactive”. For `CCCN(CC)CC1COC2(CCC(C(C)(C)C)CC2)O1` (stereo not given), the Potency entry was “inactive”. As to `Oc1ccc2ccc3cccc4ccc1c2c34`, the Potency entry was “inactive”. The result for `CS(=O)(=O)c1ccc(C(=O)C2C(=O)CCCC2=O)c([N+](=O)[O-])c1` reads “inactive”; that for `Nc1ccc([N+](=O)[O-])cc1Cl`, “inactive”. The result for `CCOP(=S)(OCC)SCS(=O)(=O)CC` reads “inactive”; that for `Oc1ccc(C(=C(Cl)Cl)c2ccc(O)cc2)cc1`, “inactive”; that for `NNC(=O)c1ccccc1`, “inactive”. As for `CCN`, the Potency result is “inactive”. In the case of `CC(C)CBr`, the Potency result was “inactive”. Turning to `CN(CCCC(=O)c1cccnc1)N=O`, the Potency entry was “inactive”. For the compound `CC(C)(C)OO`, the Potency entry is “inactive”. Turning to `CC1(C)[C@H](C(=O)O[C@H](C#N)c2cccc(Oc3ccccc3)c2)[C@@H]1/C=C(\Cl)C(F)(F)F`, the Potency result was “inactive”.

`CC(=O)Nc1ccc2c(c1)Cc1ccccc1-2`: the Potency result is “inactive”. `CC(C)(COCC1CO1)COCC1CO1` (stereo not given): the Potency result is “inactive”. Regarding `Clc1ccc(C(c2ccccc2Cl)C(Cl)(Cl)Cl)cc1` (stereo not given), the Potency result is “inactive”.

On to `C=CCOC(N)=O`, for which the Potency entry is “inactive”.

In the case of `CC(C)Oc1cccc(NC(=O)c2ccccc2C(F)(F)F)c1`, the Potency result was “inactive”.

`COc1ccc(OC)c(CC(C)N)c1` (stereo not given): the Potency entry is “inactive”. In the case of `c1ccc(OCC2CO2)cc1` (stereo not given), the Potency entry was “inactive”.

Take `CC(=O)OC1(c2ccccc2)CCN(CCc2ccccc2)CC1`: the Potency is 8.84 µM (active). On to `S=C(SSC(=S)N1CCCCC1)N1CCCCC1`, for which the Potency is 0.376 µM (active). For the compound `Fc1cccc(Cl)c1CCl`, the Potency entry was “inactive”. With `CC1(C)CC/C(=C/c2ccc(Cl)cc2)C1(O)Cn1cncn1` (stereo not given), the Potency entry was “inactive”. As for `O=C(CCl)Nc1ccccc1`, the Potency is 54.5 µM (active). In the case of `c1ccc2c(c1)[nH]c1cnccc12`, the Potency entry is “inactive”. The result for `CC(C)(O)c1cnn2c(-c3ccc(F)c(-c4c(F)cccc4C#N)c3)cnc2n1` reads “inactive”; that for `Cc1cccc(OP(=O)(Oc2cccc(C)c2)Oc2cccc(C)c2)c1`, “inactive”. Turning to `O=C(CCCN1CCC2(CC1)C(=O)NCN2c1ccccc1)c1ccc(F)cc1`, the Potency is 7.5 µM (active). For the compound `CCc1nn(C)c(C(=O)NCc2ccc(C(C)(C)C)cc2)c1Cl`, the Potency entry was “inactive”.

For the compound `BrC(Br)Br`, the Potency entry is “inactive”.

Turning to `[Hg+2].[I-].[I-]`, the Potency was 30.6 µM (active).
